Bioassay records as filed in PubChem.
Beta apoptosis: beta cell apoptosis inhibition; INS-1E cytokine-induced death, ATP luminescence, 48 h; percent of positive-control rescue, neutral wells zero; protection from apoptosis, % (no concentration beside the values); actives 0.8% (n = 300,000);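 active = Every replicate reaches about 75%, or at least half do and their mean reaches it too, limit read from the data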;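 also: 0% = cytokine-treated negative control wells and 100% = positive control rescue; higher means more ATP so stronger rescue from cytokine killing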
Mdm2-MdmX inh: inhibitors of human Mdm2/MdmX interaction; inhibition, % at 8 µM; AID 485346; actives 3% (n = 330,000); SaOS-2 split-luciferase Mdm2/MdmX complementation, luminescence;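 active = inhibition of at least 50% at 8 µM in the primary screen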
Target sequence (O15151 whole entry, looked up): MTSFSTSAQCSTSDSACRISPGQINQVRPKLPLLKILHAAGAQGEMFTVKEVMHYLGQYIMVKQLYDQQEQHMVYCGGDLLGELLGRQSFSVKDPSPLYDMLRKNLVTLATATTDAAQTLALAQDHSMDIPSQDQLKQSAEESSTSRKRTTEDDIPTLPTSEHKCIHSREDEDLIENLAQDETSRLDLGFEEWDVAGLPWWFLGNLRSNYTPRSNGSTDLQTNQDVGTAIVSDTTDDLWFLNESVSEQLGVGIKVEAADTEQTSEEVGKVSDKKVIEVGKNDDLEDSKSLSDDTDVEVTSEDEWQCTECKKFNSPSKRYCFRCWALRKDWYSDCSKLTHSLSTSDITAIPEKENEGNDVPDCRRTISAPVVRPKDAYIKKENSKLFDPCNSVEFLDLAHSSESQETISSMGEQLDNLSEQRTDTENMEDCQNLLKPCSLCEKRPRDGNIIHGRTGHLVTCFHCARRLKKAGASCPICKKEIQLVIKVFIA
Target sequence (Q00987 whole entry, looked up): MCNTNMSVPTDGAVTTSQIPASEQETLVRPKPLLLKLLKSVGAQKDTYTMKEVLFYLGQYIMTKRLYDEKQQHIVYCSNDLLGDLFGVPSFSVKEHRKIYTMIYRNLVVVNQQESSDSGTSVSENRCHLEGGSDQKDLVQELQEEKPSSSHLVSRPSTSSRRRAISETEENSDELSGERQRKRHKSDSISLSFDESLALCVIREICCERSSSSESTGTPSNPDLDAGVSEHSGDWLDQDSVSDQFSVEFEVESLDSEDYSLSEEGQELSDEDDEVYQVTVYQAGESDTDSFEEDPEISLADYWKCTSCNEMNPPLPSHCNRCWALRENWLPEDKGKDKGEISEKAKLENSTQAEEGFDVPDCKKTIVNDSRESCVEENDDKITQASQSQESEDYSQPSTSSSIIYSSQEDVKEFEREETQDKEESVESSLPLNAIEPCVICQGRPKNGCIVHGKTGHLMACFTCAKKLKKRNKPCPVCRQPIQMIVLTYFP
A1 inh: inhibitors of the anti-apoptotic protein A1, read as caspase activation; MEF A1-2A-BIM cells, Caspase-Glo 3/7 luminescence, 3 h; percent of clofoctol response, vehicle zero; caspase activation, % (concentration not given with the values); actives 0.066% (n = 330,000);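 active = over half of replicate activation scores above 10%, or exactly half above 10 with the replicate mean above 10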
CSC inhib: blocks cancer stem cells; cancer stem cell-like cells viability, luminescence; inhibition, % at 7.5 µM; actives 1.1% (n = 300,000); AID 2717; in the data active = inhibition above about 75%; tested in HMLE shEcad cells
aSyn 5UTR inh: 5' untranslated region of α-synuclein, MLPCN primary screen. actives 0.82% (n = 300,000). inhibition, % (tested at 7.5 µM). alpha-synuclein 5'UTR reporter, inhibitor activity. AID 1813; in the data active = inhibition above about 60%;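 also: H4 neuroglioblastoma cells stably carrying SNCA 5'UTR luciferase fusion; 0% = DMSO wells and 100% = positive control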
Mdm2 MdmX conf: human Mdm2/MdmX binding inhibition, confirmed; shares compounds with Mdm2-MdmX inh; luminescent assay; inhibition, % at 8 µM; actives 55% (n = 10,000); AID 489028; in the data active = inhibition above about 40%
Full FLuc ctr: full-length luciferase inhibition in Mdm2/MdmX counter-screen. shares compounds with Mdm2-MdmX inh. SaOS-2 full-length luciferase counterscreen, luminescence. inhibition, % at 8 µM. actives 77% (n = 6,200). AID 504607;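 active = mean inhibition at 8 µM reaching about 37%, which flags the compound as non-specific, limit read from the data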;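 also: p53-null SaOS-2 cells with luciferase driven by a doxycycline-inducible promoter; compound on cells about two nights before reading with doxycycline added after day one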
Active calls of the source: *; ? = inconclusive; · = no result given; ! = a repeat was not active. An excerpt weighted towards active compounds, which were near 4.1% of everything screened.

SMILES	Beta apoptosis	Mdm2-MdmX inh	A1 inh	CSC inhib	aSyn 5UTR inh	Mdm2 MdmX conf	others
COc1ccc(-c2sc3ccccc3c2-c2ccc(OCCN(C)C)cc2)cc1	76.3*	100.5*	0.7	142.0*	·	49.4*	Full FLuc ctr=13.6
C=C(C)COc1ccc(-c2[nH]ncc2-c2ccc(OC)c(OC)c2)c(O)c1	23.8	65.6*	0.0	92.0*	-13.2	59.8*	Full FLuc ctr=55.9*
Cc1sc2ncnc(N3CCC(C(=O)Nc4nc(-c5ccc(F)cc5)cs4)CC3)c2c1C	·	94.2*	0.5	35.7	35.5	90.0*	Full FLuc ctr=60.3*
CC(=O)n1cc(N(C(=O)CCl)c2ccc([N+](=O)[O-])cc2)c2ccccc21	0.2	97.7*	-0.3	40.8	37.4	79.8*	Full FLuc ctr=42.0*
Cc1ccnc(SCC(=O)NC2CC2)n1	-4.1	2.9	0.4	4.3	2.1	·
O=C(NCCc1ccccc1F)C1CCCN(c2nc3ccccc3s2)C1 (centres undefined)	-3.1	6.0	1.6	·	-17.1	·
Cc1nn(-c2ccccc2)c(N2CCCC2)c1/C=N/NC(=O)c1cc(-c2ccccc2)nc2ccccc12	8.5	56.8*	1.0	20.5	12.2	46.9*	Full FLuc ctr=68.4*
O=C(Nc1ccc(N2CCOCC2)c(S(=O)(=O)Nc2ccccc2Cl)c1)c1ccccc1	17.5	53.5*	0.3	·	·	13.7
CCOc1ccccc1N1CCN(C(=O)c2cc(-c3cccnc3)nc3c(Cl)cccc23)CC1	-7.4	87.8*	0.3	1.4	16.3	82.8*	Full FLuc ctr=52.5*
Cc1ccccc1NC(=O)C1CC(=O)N(c2ccc3c4c(cccc24)CC3)C1 (centres undefined)	-2.8	19.2	0.0	-1.8	9.6	·
Cc1nn(Cc2c(Cl)cccc2Cl)c(C)c1NC(=O)c1sc2ccccc2c1Cl	45.7	52.9*	1.3	-3.1	-43.5	14.4
Cc1nc2cc(NC(=O)c3ccc(S(=O)(=O)N(C)c4ccccc4)cc3)ccc2o1	-0.2	12.2	-0.3	30.0	-131.7	·
COc1ccc(-c2cc(C(=O)O)c3c(C)nn(-c4ccccn4)c3n2)cc1	-9.2	3.9	0.1	-15.7	7.9	·
C=CCC[C@@H](Cc1ccc(F)cc1)C(=O)OC[C@@H](Cc1c[nH]c2ccccc12)NC(=O)[C@@H](CC=C)CC(=O)NCCO	·	34.8	·	·	·	·
O=C(NC(=S)NC1C2CC3CC(C2)CC1C3)c1ccccc1 (centres undefined)	-3.6	39.0	2.0	-4.7	-53.9	·
Cc1cc(OC2CCCCC2)nc(NCc2ccccc2)n1	·	50.4*	0.7	43.7	18.1	31.0
CC(NC(=O)COc1ccc(Br)cc1)C1CCCO1 (centres undefined)	-2.2	9.9	0.2	-0.1	2.0	·
O=C(Oc1ccc(Cl)c2cccnc12)N1CCOCC1	-4.9	2.7	-0.1	-9.4	-5.6	·
COc1cc(C2c3c(n[nH]c3C)C(=O)N2c2ccc(Br)cc2)ccc1O (centres undefined)	1.2	55.9*	0.1	-11.4	-12.3	25.6
COc1cccc(COC(=O)c2nn(-c3ccccc3)nc2N)c1	-1.3	-33.4	1.0	-1.2	0.1	·
COc1ccc(F)cc1C(=O)C1CCCN(C(=O)c2ccccc2N(C)C)C1 (centres undefined)	-1.3	-4.7	0.3	-1.3	-0.2	·
C=C(C)C1Cc2c(C)nn(-c3ccccc3)c2C1 (centres undefined)	-1.0	21.3	-0.6	4.0	-3.8	·
COc1ccc(Cn2cccc(NC(=O)Nc3cccc(C#N)c3)c2=O)cc1	-1.7	66.8*	-0.4	-3.0	14.8	7.1
Cc1cc(NC(=O)c2cc(-c3ccccn3)nc3ccc(Br)cc23)no1	27.9	66.4*	1.4	18.1	43.5	23.1
CCCCCCN(C(=O)CCCCCN1C(=O)NC(c2ccc([N+](=O)[O-])cc2)C(C(=O)OCc2ccccc2)=C1C)C(C(=O)NCCCC)C1CCCCC1 (centres undefined)	·	25.0	·	·	·	·
SMILES	Beta apoptosis	Mdm2-MdmX inh	A1 inh	CSC inhib	aSyn 5UTR inh	Mdm2 MdmX conf	others
CN(CC(=O)Nc1cccc(F)c1)C(=O)Cn1cnc2c1c(=O)n(C)c(=O)n2C	-2.0	4.1	-0.3	-10.0	0.6	·
CNCCCC12CCC(c3ccccc31)c1ccccc12	1.7	59.3*!	-0.4	-8.5	-21.6	32.8
O=C(Cc1ccccn1)c1ccc(Cl)cc1	-7.3	-47.4	-9.2	-0.7	-164.2	·
Cc1nc(CCNC(=O)CC2C(=O)NCCN2CC(C)C)nc2c1CCC2 (centres undefined)	3.1	-9.1	-0.1	10.1	-7.9	·
CCOc1ccc(NC(=O)CN(C)C(=O)c2c(-c3c(F)cccc3Cl)noc2C)cc1OCC	-2.8	10.0	0.8	-10.6	-0.3	·
O=[N+]([O-])c1cc(S(=O)(=O)C(F)(F)F)ccc1Sc1nc2ccccc2[nH]1	-9.8	56.8*	0.1	113.1*	-20.3	12.2
COc1cc2cc(-c3ccc(O)cc3O)nc(C)c2cc1OC	7.2	83.5*	0.4	23.3	-115.9	53.3*	Full FLuc ctr=52.9*
CC1=Nc2cc(C(=O)NCC3CCCO3)ccc2Sc2ccc(Br)cc21 (centres undefined)	12.6	56.1*	1.1	55.6	-112.9	59.7*	Full FLuc ctr=61.3*
Cc1cc(N/C=C/C(=O)c2ccccc2)ccc1Br	6.1	-40.0	-6.7	4.3	-78.4	·
CCN1CCN(CCNC(=O)c2ccc3c(c2)N(Cc2ccc(F)cc2)C(=O)/C(=C/c2ccccc2)S3)CC1	15.5	95.7*	1.5	103.2*	27.1	74.2*	Full FLuc ctr=22.7
Cc1ccc(NS(=O)(=O)c2ccc(C(=O)NNC(=O)c3ccccc3O)cc2)cc1	60.0	62.2*	-0.2	28.3	14.5	55.4*	Full FLuc ctr=51.9*
Cc1ccc(Sc2ccc(S(=O)(=O)Nc3ccc(CC(=O)O)cc3)cc2)cc1C	5.2	12.7	0.2	·	·	·
Cc1ccc(F)cc1NC(=O)CSc1nc(Nc2ccccc2)nc(N2CCOCC2)n1	-9.7	74.3*	0.5	-6.1	51.1	17.4
CN(C)/C=C/c1c([N+](=O)[O-])c2ccc(O)cc2n1-c1ccccc1	-17.3	61.4*	1.5	-8.0	2.1	67.9*	Full FLuc ctr=53.6*
CCOc1ccc(-n2c(SCC(=O)N3CCc4ccccc43)nnc2-c2c[nH]c3ccccc23)cc1	-3.5	27.7	0.0	11.6	10.1	·
O=C1CCN(Cc2ccc(O)cc2)CCN1CCO	-5.5	2.2	0.0	9.8	-6.8	·
C=CCn1c(O)c(N=NC(=S)Nc2ccc(OC)c(Cl)c2)c2ccccc21	57.1	34.4	-0.5	44.0	?	·
Cn1c(=O)c2c(SCC(=O)N3CCCC3)nc(CC(C)(C)C)nc2n(C)c1=O	-1.7	17.2	-0.8	1.5	4.8	·
CN1CCN(S(=O)(=O)c2ccc3c(c2)oc(=O)n3C)CC1	-1.9	14.5	2.6	-6.2	-9.9	·
